Measured values as given in PubChem BioAssay (NCI).
Values joined by “and” are separate entries in the source; they are usually repeats but may differ in a detail not shown here. Equal entries are not always repeated. Compounds without any hit were thinned out: in the full panel of roughly 79,000, 15% have a hit. No stated cut-off is given here; in the data, active means growth inhibition above about 70%; inactive means the rest.

Assays:
[1] = NCI Yeast Anticancer Drug Screen. Data for the rad50 strain (AID 155);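 further: 0% = growth of vehicle-only cultures of the same strain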; details: S. cerevisiae rad50 strain growth inhibition, hits give high values; at 50.0 µM unless noted
Method in brief: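 Vehicle-treated cultures provide the reference for the growth inhibition reported for compound-exposed, repair-deficient yeast.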

[2] = NCI Yeast Anticancer Drug Screen. Data for the mec2-1 strain (AID 157); details: S. cerevisiae mec2-1 strain, hits give high values; at 50.0 µM unless noted
Method in brief: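 Compounds were applied to mec2-1 yeast cells. Their growth was then compared with that of vehicle-treated cultures to give growth inhibition.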

[3] = NCI Yeast Anticancer Drug Screen. Data for the sgs1 mgt1 strain (AID 161);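 further: 0% = growth of cultures given vehicle only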; details: S. cerevisiae sgs1 mgt1 strain, hits give high values; at 50.0 µM unless noted
Method in brief: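 Percent growth inhibition was derived by comparing compound-exposed mutant yeast with vehicle-exposed cultures. The strain carries alterations in DNA damage repair.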

[4] = NCI Yeast Anticancer Drug Screen. Data for the cln2 rad14 strain (AID 165);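 further: 0% = growth equal to vehicle treated cultures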; details: S. cerevisiae cln2 rad14 strain, hits give high values; at 50.0 µM unless noted
Method in brief: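 Strain: cln2 rad14 yeast, altered in cell cycle control and DNA damage repair. Read-out: growth inhibition vs vehicle.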

[5] = NCI Yeast Anticancer Drug Screen. Data for the bub3 strain (AID 167); details: S. cerevisiae bub3 mutant strain, hits give high values; at 50.0 µM unless noted
Method in brief: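 Mutant yeast screening strain plus compound; vehicle-treated cultures serve as the 0% inhibition reference.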

[6] = NCI Yeast Anticancer Drug Screen. Data for the mlh1 rad18 strain (AID 175); details: S. cerevisiae mlh1 rad18 strain growth inhibition, hits give high values; at 50.0 µM unless noted
Method in brief: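 A repair-deficient yeast strain is exposed to test compound, and growth is scored relative to vehicle-treated controls.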

Measured: growth inhibition

CCOc1ccc(/C=C/C(=O)c2sc(NNC(C)=O)nc2C)cc1
inactive: [1] 20.1% | [2] 25.1% | [3] -11.6% | [4] 12.7% | [5] 25.9% | [6] 22.4%

c1cc2c(cc1C1=NNC(c3ccc4c(c3)OCO4)=NN1)OCO2
inactive: [1] -13.3% | [2] 10.2% | [3] -7.45% | [4] 1.4% | [5] -4.95% | [6] -3.05%

Cc1ccccc1OC(=O)Oc1ccccc1C
inactive: [1] 8.7% | [2] -2.6% | [3] 4.8% | [4] 1% | [5] 21.1% | [6] 21.9%

CC(C)=C1C2CCC1C(CO)C2CO (stereo not given)
inactive: [1] 4.95% | [2] -8.45% | [3] -13.5% | [4] -102% | [5] -2.4% | [6] -15.7%

Cc1c(Cl)cccc1C(=O)O
inactive: [1] -3.15% | [2] 10.7% | [3] 3.65% | [4] -3.15% | [5] -10% | [6] 27.6%

O=C(/C=C\c1ccc(Cl)c(Cl)c1)/C=C/c1ccc(Cl)c(Cl)c1
inactive: [1] 25.5% | [2] 4.75% | [3] 26.4% | [4] 9.55% | [5] 39% | [6] 16.6%

O=C1OC(C(O)C(O)CO)C(O)C1O (stereo not given)
inactive: [1] 8.2% and -17.4% | [2] 7.7% and -27.4% | [3] 1.35% and -34.2% | [4] -16.9% and -32.7% | [5] 14.4% and -0.9% | [6] -23.7% and -1.8%

O=C(OC1C2C=COC(OC3OC(CO)C(O)C(O)C3O)C2C2(CO)OC12)c1ccc(O)cc1 (stereo not given)
inactive: [1] -0.15% | [2] -6.45% | [3] 17.8% | [4] 18.6% | [5] 1.8% | [6] -11.6%

CCCCOC(=O)NC(Nc1ccc(S(N)(=O)=O)cc1)(C(F)(F)F)C(F)(F)F
inactive: [1] 5.95% | [2] 7.9% | [3] 2.95% | [4] -1.4% | [5] 12.1% | [6] 18.3%

CC(C)COC(=O)C(CC(C)C)NC(=O)C(C)O (stereo not given)
inactive: [1] 5.95% | [2] -17.4% | [3] -13.3% | [4] 10.8% | [5] -14.7% | [6] 6.6%

CC1=C(C(=O)Nc2ccccc2)C(c2ccc(N(C)C)cc2)C(C(=O)Nc2ccccc2)=C(C)N1
inactive: [1] -13.7% | [2] 7.4% | [3] -6.3% | [4] 24.4% | [5] -6.8% | [6] 15.8%

CC(C)CN(CC(C)C)C(=O)c1ccccc1
inactive: [1] 2.3% | [2] 8.2% | [3] 1.1% | [4] 8.85% | [5] 4.9% | [6] 2.4%

CC12Nc3ccccc3N1C(=O)c1ccccc12 (stereo not given)
inactive: [1] 15.7% | [2] 6.15% | [3] -34.8% | [4] 1.95% | [5] -1% | [6] -0.5%

COC(=O)CC(C)N(c1ccc(Cl)c(Cl)c1)S(=O)(=O)c1ccc(C)cc1 (stereo not given)
inactive: [1] 37.9% | [2] -0.15% | [3] 4.1% | [4] -19.1% | [5] -6.05% | [6] 11.1%

O=C(O)Cc1cc2c(cc1I)OCO2
inactive: [1] -1.2% | [2] 22.9% | [3] 2.15% | [4] -18.9% | [5] -11.2% | [6] -0.55%

CN(C)C(=O)NN1CCCCCC1
inactive: [1] 7.25% | [2] 13.9% | [3] -14.2% | [4] -14.7% | [5] 13.3% | [6] -13.3%

COC1CC(OC2CCC3(C)C(CCC45CCC(C6=CC(=O)OC6)C(C)(CCC43)C5=O)C2)OC(C)C1O (stereo not given)
inactive: [1] 22.4% | [2] -11.7% | [3] 2.6% | [4] 17.6% | [5] 12.8% | [6] -17.9%

C=CCCC(=O)CC(=O)OCc1ccccc1
inactive: [1] -7.2% | [2] -31% | [3] -1.15% | [4] 8.05% | [5] -37% | [6] 16.1%

O=CC(O)C(Cl)C(Cl)C(O)CCl (stereo not given)
inactive: [1] -0.65% and 2.1% | [2] -1.85% and -3.6% | [3] 0.65% and 8.3% | [4] 9.75% and -46% | [5] -2.65% and -11% | [6] 40.7% and -14.5%

O=C(NC(NC(=O)c1ccccc1)c1ccccc1)c1ccccc1
inactive: [1] 2.1% | [2] -9.2% | [3] 1.25% | [4] -55.2% | [5] 8.55% | [6] -0.9%
